# proKLK7 act – activators of human kallikrein-7 zymogen | AID 652039 | purified proKLK7, EDANS-DABCYL substrate fluorescence; 100% is mature enzyme control, 0% vehicle | activation, % at 7 µM | 0.9% of 370,000 active | P49862;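 active = activation above the mean of all tested compounds plus 3 SD, computed per campaign excluding outliers beyond control limits, cut at about 13% in these data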
# Target sequence (P49862 whole entry, looked up): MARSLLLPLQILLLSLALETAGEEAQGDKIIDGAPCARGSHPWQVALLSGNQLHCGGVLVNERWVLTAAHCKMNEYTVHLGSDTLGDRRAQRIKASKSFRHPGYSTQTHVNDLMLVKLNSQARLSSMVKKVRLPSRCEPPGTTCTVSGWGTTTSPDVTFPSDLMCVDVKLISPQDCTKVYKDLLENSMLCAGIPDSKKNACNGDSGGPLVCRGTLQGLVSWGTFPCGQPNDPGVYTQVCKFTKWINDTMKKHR
# ADAM10 inh – inhibits human ADAM10; O14672; recombinant ADAM10, EDANS/DABCYL FRET peptide cleavage, 3 h; inhibition, % at 7 µM; 0.62% of 370,000 active; AID 720582;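 active = inhibition above a per-campaign cutoff equal to the mean of compounds falling between control-based bounds plus 3 SD, cut at about 20% in these data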;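 note: 0% = DMSO wells while the 100% control is not disclosed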
# sPLA2-III inh – Inhibits HGIII-sPLA2 liposome hydrolysis, primary screen | inhibition, % at 12.2 µM | Q9NZ20 | QFRET BODIPY PC-A2 liposome hydrolysis, fluorescence | 0.56% of 370,000 active;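 active = inhibition above mean plus 3 SD of compounds lying within the high and low control bounds, cut at about 19% in these data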;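 note: 0% = median of test compound wells and 100% = no enzyme DMSO wells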
# ADAM17 inh – ADAM17 inhibition, QFRET primary screen | P78536 | recombinant ADAM17, EDANS/DABCYL FRET peptide cleavage | inhibition, % at 6.95 µM | 0.83% of 370,000 active | AID 720648;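 active = inhibition above the mean of compounds lying between control limits plus 3 SD, set per campaign, cut at about 8.5% in these data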;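 note: 0% = DMSO-only wells as the low control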
# PLCb3 inh – PLC-beta3 (human) inhibition, primary screen; inhibition, % at 12.2 µM; Purified PLC-beta3, fluorogenic substrate, fluorescence; Q01970; 0.18% of 370,000 active; in the data active = inhibition above about 11%;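 note: 0% = median of compound wells on plate and 100% = full blocker control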
# PLC-gamma1 inh – PLC-gamma1 (human) inhibition, primary screen | P19174 | purified PLC-gamma1, fluorogenic substrate, fluorescence | inhibition, % at 12.2 µM | 0.84% of 370,000 active
# PLCgamma1 ctr – inhibits human PLC-gamma1 in PLC-beta3 counter-screen; shares compounds with PLC-gamma1 inh; purified PLC-gamma1, fluorogenic substrate, fluorescence; inhibition, % at 12.3 µM; 3.1% of 3,300 active
# PLCbeta3 conf – human PLC-beta3 inhibition, confirmation; shares compounds with PLC-gamma1 inh; purified PLC-beta3, fluorogenic substrate fluorescence; inhibition, % at 12.3 µM; 1% of 3,300 active; AID 743261; in the data active = inhibition above about 11%
# * marks the source's active call; other numbers are inactive results; . = no result given. Sampled rows, rich in hits. Any-hit rate of the full collection: about 3.4%. Cut-off read from the data, not from the text of the source, unless noted: active = inhibition above about 9.5%; inactive = the rest.
SMILES,proKLK7 act,ADAM10 inh,sPLA2-III inh,ADAM17 inh,PLCb3 inh,PLC-gamma1 inh,PLCgamma1 ctr,PLCbeta3 conf
O=C(O)c1ccc([N+](=O)[O-])c(CS(=O)(=O)c2ccccc2)c1,0.0,-2.5,1.3,-0.8,-1.9,-0.5,.,.
COC(=O)[C@]12C[C@H](CC(=O)N3CCOCC3)C(=O)N(Cc3cccc4ccccc34)C1=C[C@H](C(C)C)O[C@@H]2C1CC1,0.8,-5.6,-0.6,-2.8,1.2,0.5,.,.
O=C(c1cc(F)ccc1F)N1CCC(Oc2cccnc2)CC1,0.6,-2.5,-6.2,-1.2,1.7,1.8,.,.
Cc1ccc(C(C(=O)NC2CCCCC2)N(CC2CCCO2)C(=O)CNC(=O)c2ccco2)cc1 (configuration not stated),-0.5,4.2,2.2,4.8,4.1,10.0*,-4.1,-4.1
O=c1[nH]c(C2CCN(S(=O)(=O)c3ccc4c(c3)OCCO4)CC2)nc2c1nnn2Cc1ccccc1,-0.4,4.5,-30.3,0.6,-6.4,1.1,.,.
O=C(O)CCCN1C(=O)/C(=C\c2ccco2)SC1=S,0.3,-6.4,-40.0,-0.9,-8.1,14.6*,23.1*,-5.1
O=C(O)CC(NC(=O)C12CC3CC(CC(C3)C1)C2)c1cc([N+](=O)[O-])ccc1Cl (configuration not stated),0.4,7.3,8.6,1.3,6.1,13.1*,-5.0,-3.9
CNC(=O)C1Cc2c(-c3cccc(F)c3)ccnc2O1 (configuration not stated),-0.4,5.6,8.9,6.7,3.6,16.2*,-3.8,0.7
CC(=O)N1CCSc2ccc(S(=O)(=O)NCCc3cccc(C)c3)cc21,0.7,6.2,-7.3,2.8,-3.2,16.1*,-1.2,-1.5
O=C1C(NS(=O)(=O)c2cccs2)=C(N2CCOCC2)C(=O)c2ccccc21,0.6,6.8,9.0,1.0,-2.3,9.8*,-9.6,-6.4
CC(C)c1ccccc1NC(=O)[C@@H]1CCCN1S(=O)(=O)c1cccc2cccnc12,.,3.3,2.7,-0.5,1.9,3.0,.,.
CCC(CC)NC(=O)O[C@H]1CC[C@@]23CCCN2C(=O)CCC[C@H]3C1,.,-9.5,5.2,-1.9,-0.6,1.3,.,.
CC1(C)CC2(CC(C)(C(=O)CSc3nc4ccccc4s3)OC2=O)C(=O)O1 (configuration not stated),0.4,0.1,-25.1,7.3,11.3*,16.0*,-3.0,-1.1
CN(C)/C=N/c1nc2nccc(-c3ccccn3)n2n1,12.1,-130.4,-2.4,-34.9,-282.5,-230.9,.,.
C=CCn1c(SCc2cccc(OC)c2)nnc1-c1ccncc1,0.1,7.7,6.2,-0.9,-0.2,11.9*,-0.3,-2.8
Cc1cc(F)ccc1C(O)c1ncc(-c2ccccc2)[nH]1 (configuration not stated),-1.5,-11.2,11.2,0.8,-0.4,0.7,.,.
CCc1ccccc1-c1cc(C(C)=O)c2n(c1=O)CCC2,-0.4,-1.5,8.0,-6.5,0.5,0.6,.,.
CCN1CCN(c2oc(COc3ccc(Cl)cc3)nc2C#N)CC1,0.0,1.4,-4.8,-0.9,-10.0,1.7,.,.
O=C(CSc1nnc(-c2cccs2)o1)Nc1cccc2ccccc12,0.2,-7.9,2.1,-3.4,-4.1,-3.5,.,.
Cc1ccc(C(=O)NC2CCCC2)s1,0.3,0.8,5.2,2.4,0.2,10.4*,-3.1,-1.9
CCc1nnc(NC(=O)CCC(=O)N2CCN(CCOc3ccc(C)cc3)CC2)s1,0.1,7.6,0.7,4.0,13.8*,6.1,-6.4,-4.2
COC(=O)c1ccccc1NC(=O)CN(c1ccc(OC)cc1)S(C)(=O)=O,0.1,7.7,-15.6,4.2,14.4*,3.8,-3.5,-0.8
COC(=O)[C@]12C[C@H](CC(=O)NCc3ccccc3)C(=O)N(CCC3=CCCCC3)C1=C[C@H](C1CCCC1)O[C@@H]2C,0.7,9.2,-4.2,4.4,3.2,1.6,.,.
CCOc1ccc(/C=C2\CCC(C3CCCC3)C2=O)cc1 (configuration not stated),0.2,1.6,17.5,-5.5,-6.3,9.9*,-8.5,-4.8
CCOC(=O)CC[C@@]1(C(=O)OCC)C[C@@H](CC(=O)N2CCCC2)C(=O)N2CCCC=C21,-0.1,-1.6,1.9,4.1,-0.8,4.8,.,.
SMILES,proKLK7 act,ADAM10 inh,sPLA2-III inh,ADAM17 inh,PLCb3 inh,PLC-gamma1 inh,PLCgamma1 ctr,PLCbeta3 conf
Cc1ccc(CNCC(O)(c2ccccc2)c2ccccc2)cc1,0.1,-0.3,-4.9,6.8,1.1,10.2*,1.6,0.8
COc1ccc(CCN(C)C2CCCN(C(=O)CCC(F)(F)F)C2)cc1OC (configuration not stated),0.3,12.6,8.4,-0.7,-7.8,9.6*,-1.4,-2.6
CCOC(=O)C1C(=O)OC(C)(C)C1C(C)C(=O)c1ccc(C)cc1 (configuration not stated),0.0,14.8,-1.3,7.7,8.9,9.5*,-2.3,-4.0
CC(=O)Nc1ccc(C(=O)CS(=O)(=O)c2ccc(C)cc2)cc1,0.1,3.2,-20.5,-0.8,0.5,-0.1,.,.
COc1ccc(Nc2nc(Nc3ccc(OC)cc3)nc(SC3=NCCS3)n2)cc1,0.7,17.1,-0.8,4.5,0.8,12.8*,3.6,4.2
O=C(CC(=O)NN=C1CCCCCC1)NCc1cccnc1,0.1,11.5,5.6,6.0,6.1,10.4*,1.3,1.3
Cc1ccccc1CN1CCCCC(NC(=O)Nc2ccccc2-c2ccccc2)C1=O (configuration not stated),0.4,9.1,4.2,0.2,-0.9,1.4,.,.
Cc1ccccc1Cn1cc(CN2[C@@H](C)COc3cc(Br)ccc3S2(=O)=O)nn1,0.1,9.8,-4.2,3.0,1.2,2.4,.,.
CNc1cc(-c2ccc(OC)c(OC)c2)ncn1,0.6,-47.2,1.9,-14.4,-9.2,-5.2,.,.
COC(=O)C1=C(C)N(Cc2ccc(C(F)(F)F)cc2)C(=NCc2ccc(OC)cc2)NC1c1ccccc1C(F)(F)F (configuration not stated),0.0,13.5,3.4,1.2,3.7,9.9*,-4.7,-5.2
O=C(NCc1cccc(C(F)(F)F)c1)C1CC2Cn3c(nc4ccccc43)C2N1Cc1ccccc1 (configuration not stated),0.3,9.6,-0.8,3.1,11.9*,6.0,-5.0,-0.8
COc1ccc(S(=O)(=O)N(C)CC(=O)Nc2ccc(F)cc2)cc1,0.5,4.5,1.1,3.8,10.7*,6.6,-1.8,0.5
CCN(C(=O)Cn1cnc2c(nc3n2CCCCC3)c1=O)c1cccc(Cl)c1,-0.1,6.7,7.9,-0.1,0.2,11.7*,-7.0,-5.5
COc1cccc(C2(O)CCN(C(=O)C3CCC3)CC2)c1,0.9,8.7,5.5,7.9,6.0,11.8*,-0.7,6.9
Cc1ccc(C(=O)NC2CCCCN(Cc3cccc(Cl)c3)C2=O)c(C)c1 (configuration not stated),-0.1,5.5,-3.9,1.2,-0.3,-1.4,.,.
CCOC(=O)/C(C#N)=C1/C=CN(c2ccc(C)cc2)C=N1,-0.1,13.3,0.9,8.0,11.5*,13.3*,-5.0,0.7
